Screening data (PubChem BioAssay)
The list is not random: actives were taken first. Their share in the collection is about 3.1%.
INS-1E GSIS act – GLuc luminescence reporter in INS-1E cells, primary screen for activators of glucose-dependent secretion of insulin; activation, % at 16.6 µM; AID 743287, 2014; INS-1E GLuc reporter insulin secretion, 2-3 h; 370,000 compounds, 0.61% hits;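 active = lowest replicate activation of at least 40%, so every replicate reaches that level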
RAD52 anneal inh – RAD52 DNA annealing inhibitors, primary screen, biochemical, FRET, single point, set 2. DNA repair protein RAD52 homolog (Homo sapiens), P43351. recombinant RAD52 DNA annealing, FRET fluorescence. inhibition, % at 18.7 µM. 360,000 compounds, 0.46% hits;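 active = every replicate showing at least 50% inhibition; inconclusive = mean inhibition at least 50% but not in every replicate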
Target sequence (P43351 whole entry, looked up): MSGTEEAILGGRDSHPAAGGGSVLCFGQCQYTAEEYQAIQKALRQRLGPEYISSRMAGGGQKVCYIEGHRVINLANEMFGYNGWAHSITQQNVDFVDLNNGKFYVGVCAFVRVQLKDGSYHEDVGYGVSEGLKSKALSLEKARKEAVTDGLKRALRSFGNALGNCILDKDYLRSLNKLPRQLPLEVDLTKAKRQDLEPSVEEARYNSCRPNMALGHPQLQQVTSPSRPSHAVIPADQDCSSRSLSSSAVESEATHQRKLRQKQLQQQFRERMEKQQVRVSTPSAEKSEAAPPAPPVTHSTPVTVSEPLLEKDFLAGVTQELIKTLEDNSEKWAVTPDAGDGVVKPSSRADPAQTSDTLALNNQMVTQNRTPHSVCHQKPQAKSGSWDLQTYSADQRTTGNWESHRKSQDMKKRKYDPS
AF4-AF9 inh – inhibitors of AF4 peptide binding to AF9, primary screen, biochemical, AlphaScreen, biotin-AF4 peptide, FLAG-AF9, single point; Protein AF-9 (Homo sapiens), P42568; inhibition, % at 10 µM; 350,000 compounds, 0.47% hits; AID 651704, 2012;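 active = every replicate reaching a set inhibition limit, whatever the replicate mean, cut at about 25% in these data; inconclusive = mean inhibition reaches that limit but some replicates miss it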
RAD54 inh – inhibitors of human RAD54 branch migration, primary screen, biochemical, fluorescence, single point; 360,000 compounds, 0.14% hits; inhibition, % at 10.4 µM; DNA repair and recombination protein RAD54-like (Homo sapiens), Q92698; RAD54 Holliday junction branch migration, FAM/BHQ fluorescence;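 active = mean normalized replicate activity at least 40 and at least half of replicates scoring 40 or more; inconclusive = only one of the two criteria met; inactive = mean below 40 and under half of replicates reaching 40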;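 note: inhibitors cause a drop in the FAM fluorescence signal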
dFosB activator – activators of delta FosB homodimer, primary screen, biochemical, fluorescence polarization, TAMRA-CDK5 oligo, single point. Protein FosB (Mus musculus), P13346. AID 493131, 2011. activation, % at 25 µM. 340,000 compounds, 0.99% hits. purified delta FosB; percent of positive-control signal above neutral wells;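 active = mean activation above about 17%, with every replicate also reaching it, limit read from the data, passing the limit was not always enough; inconclusive = only one of the two conditions met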
DENV2 CPE rescue – inhibitors of DENV2 cytopathic effect, primary screen, cell-based, plate reader, single concentration. 350,000 compounds, 1.7% hits. AID 651640, 2012. CPE inhibition, % at 9.99 µM. DENV2-infected cells, cytopathic effect rescue; in the data active = CPE inhibition above about 20%, passing the limit was not always enough; inconclusive = no clear call, values can overlap the other calls; tested in BHK-21 cells
Numbers stand for hits; 0 = inactive; ? = inconclusive; - = no result given.

SMILES	INS-1E GSIS act	RAD52 anneal inh	AF4-AF9 inh	RAD54 inh	dFosB activator	DENV2 CPE rescue
CCN(c1ccc(OCC(=O)OCC(=O)c2c(N)n(C)c(=O)n(C)c2=O)cc1)S(=O)(=O)c1ccccc1	0	0	0	0	0	0
CC(=O)N[C@H]1CC[C@@H](CCNC(=O)C2CCC2)O[C@@H]1CO	0	0	0	0	-	0
O=S(=O)(c1ccc(F)cc1)N1CC[C@@H]2[C@H](CO)Nc3ccc(C#CC4CCCCC4)cc3[C@@H]21	0	0	0	-	-	0
CC(=O)NCCC(=O)Nc1cc(S(=O)(=O)N2CCCCC2)ccc1N1CCN(C)CC1	0	0	0	0	0	30.6
C[C@H](CO)N1C[C@H](C)[C@@H](CN(C)S(=O)(=O)c2ccc(Cl)cc2)Oc2ccc(NC(=O)C3CC3)cc2CC1=O	0	0	0	0	-	30
CCCN1Cc2cccc(C(=O)Nc3ccc4c(c3)OCCO4)c2C1=O	0	0	0	0	0	94
Cc1ccsc1/C=C1\SC(=S)N(CC2CCCO2)C1=O (stereo unspecified)	0	0	0	-	0	0
Cc1nc2ccccc2c2nc(NC(=O)C(F)(F)F)nn12	50.4	0	0	0	0	0
CCC(=O)Nc1ccc2c(c1)OC[C@@H](C)N(C(C)=O)C[C@@H](C)[C@@H](OC)CN(C)C2=O	0	0	0	0	-	23.9
CCc1ccc(-c2nc(SCC(=O)c3c(N)n(C4CC4)c(=O)[nH]c3=O)n[nH]2)cc1	0	0	0	0	42	0
O=C(CNC(=O)c1ccccc1F)NCCN1C(=O)S/C(=C\c2ccccc2Cl)C1=O	0	0	0	0	0	81
COc1ccccc1-c1ccc(C2[C@@H]3CN(Cc4cccc(F)c4)C[C@H]2N3)cc1 (stereo partly specified)	0	-	-	-	-	0
N#C[C@H]1[C@H](c2ccccc2C2=CCCC2)[C@@H](CO)N1C(=O)C1CCOCC1	0	0	0	-	-	0
CC(C)CN(C(=O)COC(=O)c1cc(=O)[nH]c2ccccc12)c1c(N)n(Cc2ccccc2)c(=O)[nH]c1=O	0	0	0	0	0	0
CS(=O)(=O)c1ccc2nc(NC(=O)Nc3ccc(Cl)c(Cl)c3)sc2c1	260	-	-	-	?	-
CCOC(=O)C1CCCN(C(=O)C2c3ccccc3Oc3ccccc32)C1 (stereo unspecified)	-	-	-	0	0	-
C[C@H](CO)N1C[C@H](C)[C@H](CN(C)Cc2ccc(C(=O)Nc3ccccc3N)cc2)Oc2ccc(NS(=O)(=O)c3cccs3)cc2CC1=O	0	0	0	0	-	0
CCNC(=O)Nc1nc2ccccc2s1	0	0	0	-	0	0
COc1ccc2c3c(n(C)c2c1)[C@H](CO)N(CC1CCOCC1)CC31CN(CC2CCOCC2)C1	0	0	0	-	-	?
Cc1noc(C)c1S(=O)(=O)Nc1ccc2c(c1)C(=O)N([C@H](C)CO)C[C@@H](C)[C@@H](CN(C)C(=O)Nc1ccccc1)OCCCC[C@@H](C)O2	0	0	0	0	-	0
C[C@H]1CN([C@@H](C)CO)C(=O)Cc2cc(NS(=O)(=O)c3ccc(F)cc3)ccc2O[C@H]1CN(C)S(=O)(=O)c1ccc(Cl)cc1	0	-	-	0	-	0
C[C@H](CO)N1C[C@H](C)[C@H](CN(C)S(=O)(=O)c2ccccc2C#N)OCc2ccccc2-c2ccccc2C1=O	0	0	0	0	-	0
COc1ccc(S(=O)(=O)N2CCC3(CC2)CN(C(=O)CN(C)C)[C@@H](CO)c2c3c3ccc(OC)cc3n2C)cc1	0	0	35	-	-	0
CCOC(=O)C(CC)(CC)C(=O)/C=C/c1ccc(Br)cc1	65	-	-	0	0	-
CCOC(=O)c1ccc(N=c2scc(C)n2CC)cc1	0	0	26	0	0	0
SMILES	INS-1E GSIS act	RAD52 anneal inh	AF4-AF9 inh	RAD54 inh	dFosB activator	DENV2 CPE rescue
C[C@@H]1CN([C@H](C)CO)S(=O)(=O)c2ccc(C#CC3CC3)cc2O[C@@H]1CN(C)C(=O)CN(C)C	0	0	0	0	-	0
O=C(N/N=C/c1ccc(OC(=O)c2cccc(Br)c2)cc1)c1cccnc1	0	0	0	0	26.8	0
CN1CCCC1CCNC1C2CC3CC(C2)CC1C3 (stereo unspecified)	46	-	-	0	0	-
C[C@H]1CCCCO[C@H](CN(C)S(=O)(=O)c2ccccc2)[C@@H](C)CN([C@@H](C)CO)C(=O)c2cc(NC(=O)CCCN(C)C)ccc2O1	0	0	0	0	-	41
O=C(C[C@H]1CC[C@@H](NC(=O)c2ccccc2)[C@@H](CO)O1)NCc1ccc(Oc2ccccc2)cc1	0	0	0	0	-	0
COc1ccc(CN(C)C[C@H]2Oc3ccc(NC(=O)Nc4c(C)noc4C)cc3CC(=O)N([C@H](C)CO)C[C@@H]2C)cc1	0	0	0	-	-	0
COC(=O)Cc1[nH]nc2c1C(c1ccc(O)c(OC)c1)C(C#N)=C(N)O2 (stereo unspecified)	0	0	29.5	0	0	0
COc1ccc(C(=O)/C(C#N)=N/Nc2ccc([N+](=O)[O-])cc2)cc1	0	0	0	-	0	0
C[C@H](CO)N1C[C@H](C)[C@H](CN(C)Cc2ccc(-c3ccccc3)cc2)Oc2ccc(N(C)C)cc2C1=O	0	0	49	0	-	0
COc1ccc(C#Cc2ccc([C@H]3[C@H]4CN(C)CCCCN4[C@H]3CO)cc2)cc1	0	51.8	0	0	-	0
CC#CCN1C(=O)N[C@@H](c2ccccc2)C(C(=O)OC)=C1C	0	0	0	0	0	33
N#Cc1ccc(-c2ccc3c(c2)[C@H]2[C@H](CCN2C(=O)C2CCC2)[C@H](CO)N3)cc1	0	0	0	-	-	35
CCCN(C)C[C@H]1OCCCC[C@H](C)Oc2ccc(NS(=O)(=O)c3ccc(OC)cc3)cc2C(=O)N([C@@H](C)CO)C[C@H]1C	0	0	0	0	-	?
CO[C@H]1CN(C)C(=O)c2ccc(NC(=O)Nc3ccccc3F)cc2OC[C@H](C)N(C(C)=O)C[C@H]1C	0	0	0	0	-	0
CCOc1ccc(C(=O)NCC(=O)OCC(=O)Nc2nnc(-c3ccccc3)o2)cc1	0	0	0	0	0	0
O=C(N[C@H]1CC[C@H](CCNC(=O)C2CCCCC2)O[C@H]1CO)c1ccccn1	0	0	0	0	-	0
COc1ccc(S(=O)(=O)Nc2ccc3c(c2)C(=O)N([C@@H](C)CO)C[C@H](C)[C@@H](CN(C)S(=O)(=O)c2ccc(C)cc2)O3)cc1	0	0	0	0	-	0
